This is an account of results in the supplement of paper PMC4954754.

± gives the uncertainty stated by the source.

The subject of this assay is HEK293T-Rex ERSE-FLuc. Kind of assay: ERSE-FLuc reporter activation, triplicate confirmation, relative to 500 nM thapsigargin (% of thapsigargin); higher = stronger ATF6/ERSE reporter activation. The note with it: 6.8 µM; 18 h; screen: confirmation. The protocol:
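HEK293T-Rex cells stably expressing the ERSE-firefly luciferase (BiP promoter, ATF6-preferring) or XBP1-splicing Renilla luciferase (IRE1/XBP1s) reporter, 1536-well plates, compound at 6.8 µM for 18 hr at 37 °C; luminescence read […] and expressed as % activation = 100*(compound - median DMSO)/(median 500 nM thapsigargin - median DMSO). Primary screen was single-pass; confirmation screen in triplicate (mean ± SD).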
`COc1c(O)cc2oc(-c3ccc(O)c(O)c3)cc(=O)c2c1O` showed an ERSE-FLuc reporter activation of 133 ± 21.
Compound `CC(=O)c1cccc(Nc2nc(-c3ccc(O)c(O)c3)cs2)c1` registered an ERSE-FLuc reporter activation of 31.6 ± 5.1.
To `O=c1[nH]c(COc2ccccc2)nc2sc3c(c12)CCCC3` belongs 39 ± 5.3; to `COc1ccc(/C=C/c2ccc3cccc(OC(C)=O)c3n2)cc1OC(C)=O`, 39.7 ± 5.5; to `C/C(=N\NC(=O)c1n[nH]c2c1CCCC2)c1ccc(Br)cc1`, 27.2 ± 1.9.
To `O=C(Nc1ccccc1O)c1ccc(NS(=O)(=O)c2cccc3cccnc23)cc1` belongs 25.6 ± 8.1; to `COc1ccccc1-c1cc(C(=O)Nc2cc(C)ccc2O)no1`, 29.1 ± 4; to `Nc1c(C(=O)Nc2ccccc2)sc2nc3c(cc12)CCCCC3`, 35.6 ± 5.3.
For the compound `Cn1cccc1/C=C1/SC(=Nc2ccccc2)NC1=O`, the ERSE-FLuc reporter activation was found to be 37.4 ± 1.9.
In the case of `Cc1ccc(NC(=S)NC(=O)C(=O)Nc2ccccc2)cc1` it was 139 ± 11.
In the case of `Cc1cc(C)c2nc3sc(C(=O)N4CCCCC4)c(N)c3cc2c1`, the ERSE-FLuc reporter activation is 32.5 ± 8.
`CCOc1ccc(NC(=O)c2cccc(F)c2)c([N+](=O)[O-])c1` registered an ERSE-FLuc reporter activation of 25.9 ± 2.4.
To `Cc1cc(C)nc(/N=C(\N)Nc2ccc(OCc3ccccc3)cc2)n1` belongs 53.1 ± 14; to `Cc1ccc(O)c(NC(=O)CSc2n[nH]c(C)c2[N+](=O)[O-])c1`, 52.5 ± 14; to `CCOc1cccc(/C=C2\NC(=S)N(C)C2=O)c1O`, 26.2 ± 29.
To `Cc1ccc(O)c(NC(=O)c2cc(-c3cccs3)on2)c1` belongs 106 ± 4; to `Cc1cnc(NC(=O)c2sc3nc4c(C)cccc4cc3c2N)s1`, 28.6 ± 7.1.
The compound `Cc1ccc(O)c(N=CC2=C(O)c3ccccc3C2=O)c1` returned an ERSE-FLuc reporter activation of 78.8 ± 6.2.
As for `O=C1N/C(=C/c2ccc(O)cc2)C(=O)N1Cc1ccc(Br)cc1`, the ERSE-FLuc reporter activation was 37.1 ± 3.6.
For `O=C(/C=C/c1ccccc1)Nc1ccc(Br)cn1`, the ERSE-FLuc reporter activation turned out to be 27.6 ± 6.8.
On to `Nc1nc(Nc2ccc(Cl)cc2)nc2ccccc12`, for which the ERSE-FLuc reporter activation amounted to 30.7 ± 5.2.
`O=C1NC(=Nc2ccccc2)S/C1=C/c1ccc(O)c(O)c1`: the ERSE-FLuc reporter activation was 38.4 ± 10.
In the case of `COc1cccc(C(=O)Nc2nc3ccc(C)cc3s2)c1` it was 32.2 ± 7.2; in that of `CC(=O)Oc1ccc2cc(NC(=O)c3ccc(C)cc3)c(=O)oc2c1`, 29.7 ± 6.
The compound `Cc1ccc(O)c(NC(=O)c2cc(-c3cccnc3)on2)c1` had an ERSE-FLuc reporter activation of 70 ± 3.2.
Compound `CN(c1ccccc1)S(=O)(=O)c1cccc(C(=O)NCCc2ccc(O)c(O)c2)c1` displayed an ERSE-FLuc reporter activation of 44.7 ± 3.8.
To `COc1ccccc1/C=C/C(=O)Nc1ccc(Cl)cn1` belongs 27.9 ± 6.6; to `N#Cc1c(NC(=O)c2cccc(F)c2)sc2c1CCC2`, 25.9 ± 3.9; to `COc1ccc(/C=C(\C#N)c2nc(-c3ccco3)cs2)cc1O`, 35.1 ± 3.9.
In the case of `O=C(/C=C/c1ccccc1)Nc1ccc(Cl)cn1` it was 27.9 ± 6.3.
In the case of `CCN(CC)c1ccc2cc(-c3nc4ccccc4n3C)c(=O)oc2c1` it was 34.2 ± 4.2; in that of `Oc1ccccc1/C=N\Nc1nc2ccccc2o1`, 26.6 ± 4.4; in that of `C=CCn1c(N2CCC(C(=O)NCCc3ccc(O)c(O)c3)CC2)nc2ccccc21`, 28.9 ± 6.2.
In the case of `Nc1ccc2nc(-c3ccc(Cl)cc3)[nH]c2c1`, the ERSE-FLuc reporter activation turned out to be 33.6 ± 2.4.
To `O=C(NCCc1ccccc1)c1cc(-c2cccs2)on1` belongs 34.5 ± 3.6; to `Nc1ccc2nc(-c3cc(Cl)c(N)c(Cl)c3)[nH]c2c1`, 35.6 ± 10; to `COc1ccc(C2C=C3Oc4ccccc4N=C3NN2)cc1` (stereo not given), 29 ± 3.5.
As to `Cc1ccn2cc(-c3ccc(O)c(O)c3)nc2c1`, the ERSE-FLuc reporter activation stood at 36.4 ± 12.
To `CC(C)CC(c1nnnn1C1CCCC1)N1CCN(C(=O)c2ccco2)CC1` (stereo not given) belongs 29.5 ± 1; to `Cc1ccc(O)c(NC(=O)CCc2ccccc2)c1`, 63.24 ± 0.61.
